Where a name gives a salt, the structure may show the parent alone.
What was measured:
Conditions in all cases: incubation time: 27 h, anaerobic, 37 °C;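 for the amine columns active = adjusted P below 0.05 in both replicates with a change the same way and a mean fold change under 0.8 or over 1.25; inactive = the rest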
[1] = tested on: Clostridium sporogenes DSM 1664; assay: growth (OD595) fold change vs plate DMSO controls (fold change (ratio)); higher = more growth
Summary of the method: (§1)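 To obtain OD, 595 nm absorbance readings were blank-subtracted, corrected for compound background using 20 µM compound solutions in water, and multiplied by a calibration factor of 5. They came from 96-well mGAM cultures grown anaerobically for 27 h at 37 °C and shaken before reading. Growth is the fold change relative to the median of plate DMSO controls. Two biological replicates were averaged, and fold changes above 1.5 were set to NA.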

Escherichia coli IAI1 [2] = assay: as above
Summary of the method: as §1

[3] = tested on: Klebsiella aerogenes DSM 30053; assay: as above
Summary of the method: as §1

[4] = tested on: Ruminococcus gnavus DSM 108212; assay: as above
Summary of the method: as §1

[5] = tested on: Klebsiella aerogenes DSM 30053; assay: fold change of Histamine concentration vs plate DMSO controls (fold change (ratio)); higher = more amine produced, active = hit call of the paper (significant change in both replicates, either direction)
Summary of the method: (§2)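 Extracts of whole anaerobic mGAM cultures were analysed for amines by LC–triple-quadrupole MS with dynamic MRM and external calibration curves, with drift corrected within batch. Four gut strains were grown at 37 °C for 27 h in 80 µL wells with compounds at 20 µM final, sweeteners at 50 µM final. Each value expresses fold change over plate DMSO controls. The average of 2 biological replicates is shown.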

[6] = tested on: Clostridium sporogenes DSM 1664; assay: fold change of Tryptamine concentration vs plate DMSO controls (fold change (ratio)); higher = more amine produced, active = hit call of the paper (significant change in both replicates, either direction)
Summary of the method: as §2

[7] = tested on: Ruminococcus gnavus DSM 108212; assay: as above
Summary of the method: as §2

Escherichia coli IAI1 [8] = assay: fold change of Putrescine concentration vs plate DMSO controls (fold change (ratio)); higher = more amine produced, active = hit call of the paper (significant change in both replicates, either direction)
Summary of the method: as §2

[9] = tested on: Klebsiella aerogenes DSM 30053; assay: as above
Summary of the method: as §2

Escherichia coli IAI1 [10] = assay: fold change of Cadaverine concentration vs plate DMSO controls (fold change (ratio)); higher = more amine produced, active = hit call of the paper (significant change in both replicates, either direction)
Summary of the method: as §2

[11] = tested on: Klebsiella aerogenes DSM 30053; assay: as above
Summary of the method: as §2

[12] = tested on: Ruminococcus gnavus DSM 108212; assay: fold change of 2-Phenylethylamine concentration vs plate DMSO controls (fold change (ratio)); higher = more amine produced, active = hit call of the paper (significant change in both replicates, either direction)
Summary of the method: as §2

SMILES | growth [1] | growth (Escherichia coli IAI1 [2]) | growth [3] | growth [4] | fold change of Histamine concentration [5] | fold change of Tryptamine concentration [6] | fold change of Tryptamine concentration [7] | fold change of Putrescine concentration (Escherichia coli IAI1 [8]) | fold change of Putrescine concentration [9] | fold change of Cadaverine concentration (Escherichia coli IAI1 [10]) | fold change of Cadaverine concentration [11] | fold change of 2-Phenylethylamine concentration [12]
Oc1cc(O)c2c(c1)O[C@H](c1ccc(O)c(O)c1)[C@@H](O)C2 [Cianidanol] (20 µM) | 1.04 | 0.998 | 0.998 | 1.06 | 1.03 (inactive) | 1.26 (active) | 0.867 (inactive) | 0.977 (inactive) | 0.95 (inactive) | 0.859 (inactive) | 0.993 (inactive) | 0.978 (inactive)
COc1cc(C(=O)NCc2ccc(OCCN(C)C)cc2)cc(OC)c1OC [Trimethobenzamide hydrochloride] (20 µM) | 1.13 | 1.08 | 0.972 | 1.04 | 0.877 (inactive) | 1.12 (inactive) | 1.04 (inactive) | 1.05 (inactive) | 0.835 (inactive) | 1.02 (inactive) | 0.903 (inactive) | 1.05 (inactive)
N#Cc1cc(NC(=O)C(=O)O)c(Cl)c(NC(=O)C(=O)O)c1 [Lodoxamide] (20 µM) | 1.02 | 1.15 | 1.01 | 1.12 | 0.985 (inactive) | 1.05 (inactive) | 0.986 (inactive) | 1.17 (inactive) | 1.01 (inactive) | 0.977 (inactive) | 0.997 (inactive) | 0.934 (inactive)
COC(=O)[C@H](Cc1ccccc1)NC(=O)[C@H](CC(=O)O)NCCCc1ccc(OC)c(O)c1 [Advantame] (50 µM) | 0.941 | 0.94 | 0.999 | 0.968 | 1 (inactive) | 0.973 (inactive) | 0.899 (inactive) | 0.932 (inactive) | 1.02 (inactive) | 1.04 (inactive) | 0.996 (inactive) | 0.9 (inactive)
N#CC(c1ccc(Cl)cc1)c1c(Cl)cc(-n2ncc(=O)[nH]c2=O)cc1Cl (stereo not drawn) [Diclazuril] (20 µM) | 0.806 | 0.993 | 1.08 | 0.961 | 0.913 (inactive) | 0.791 (inactive) | 0.778 (active) | 0.911 (inactive) | 0.967 (inactive) | 0.99 (inactive) | 1.03 (inactive) | 0.81 (inactive)
CC(=O)N[C@@H](CS)C(=O)O [Acetylcysteine] (20 µM) | 0.935 | 1.07 | 0.967 | 0.985 | 1.14 (inactive) | 1.07 (inactive) | 0.993 (inactive) | 1.03 (inactive) | 1.02 (inactive) | 1.02 (inactive) | 0.987 (inactive) | 1 (inactive)
NS(=O)(=O)c1cc2c(cc1Cl)NC(C(Cl)Cl)NS2(=O)=O (stereo not drawn) [Trichlormethiazide] (20 µM) | 1.14 | 1.08 | 1.01 | 1.07 | 1.05 (inactive) | 1.05 (inactive) | 1.03 (inactive) | 1.11 (inactive) | 1.02 (inactive) | 1.03 (inactive) | 0.984 (inactive) | 1.01 (inactive)
CC(=O)NS(=O)(=O)c1ccc(N)cc1 [Sulfacetamide sodic hydrate] (20 µM) | 0.934 | 0.995 | 0.974 | 0.888 | 1.02 (inactive) | 0.976 (inactive) | 1.06 (inactive) | 1.02 (inactive) | 0.996 (inactive) | 0.98 (inactive) | 0.993 (inactive) | 1.08 (inactive)
CC(C)OC(=O)C(C)(C)Oc1ccc(C(=O)c2ccc(Cl)cc2)cc1 [Fenofibrate] (20 µM) | 1.12 | 1.04 | 1.04 | 1.36 | 0.941 (inactive) | 1.03 (inactive) | 1.05 (inactive) | 1.03 (inactive) | 0.984 (inactive) | 1.03 (inactive) | 1.01 (inactive) | 1.05 (inactive)
CCc1nc(N)nc(N)c1-c1ccc(Cl)cc1 [Pyrimethamine] (20 µM) | 1.05 | 0.96 | 0.961 | 1.17 | 1.07 (inactive) | 1.01 (inactive) | 0.912 (inactive) | 0.792 (inactive) | 0.977 (inactive) | 1.32 (active) | 0.989 (inactive) | 0.819 (inactive)
CC1CS(=O)(=O)CCN1/N=C/c1ccc([N+](=O)[O-])o1 (stereo not drawn) [Nifurtimox] (20 µM) | 1.13 | 1.03 | 0.924 | 1.04 | 0.593 (active) | 0.895 (inactive) | 0.971 (inactive) | 0.949 (inactive) | 0.949 (inactive) | 0.974 (inactive) | 0.998 (inactive) | 1.03 (inactive)
CO[C@@H]1[C@@H](O[C@@H]2O[C@H](C)[C@@H](O[C@H]3C[C@@](C)(O)[C@@H](O)[C@H](C)O3)[C@H](N(C)C)[C@H]2O)[C@@H](CC=O)C[C@@H](C)[C@@H](O[C@H]2CC[C@H](N(C)C)[C@@H](C)O2)/C=C/C=C/C[C@@H](C)OC(=O)C[C@H]1OC(C)=O [Acetyl spiramycin] (20 µM) | 0.00073 | 1.03 | 0.958 | 0.154 | 0.621 (active) | 0.0194 (active) | 0.153 (active) | 0.875 (inactive) | 1.03 (inactive) | 0.989 (inactive) | 1.03 (inactive) | 0.156 (active)
Cc1cc(C(C)(C)C)c(O)c(C)c1CC1=NCCN1 [Oxymetazoline hydrochloride] (20 µM) | 0.934 | 1.02 | 0.987 | 0.978 | 0.947 (inactive) | 1.03 (inactive) | 1.01 (inactive) | 0.983 (inactive) | 0.958 (inactive) | 0.968 (inactive) | 1.01 (inactive) | 0.996 (inactive)
OC(CCN1CCCCC1)(c1ccccc1)C1CC2C=CC1C2 (stereo not drawn) [Biperiden hydrochloride] (20 µM) | 1.01 | 1.01 | 1.17 | 0.975 | 0.911 (inactive) | 0.995 (inactive) | 0.916 (inactive) | 1.04 (inactive) | 0.999 (inactive) | 0.899 (inactive) | 1.01 (inactive) | 0.935 (inactive)
COc1ccc2[nH]c([S+]([O-])Cc3ncc(C)c(OC)c3C)nc2c1 (stereo not drawn) [Omeprazole] (20 µM) | 1.05 | 0.96 | 1.01 | 1.2 | 0.936 (inactive) | 1.02 (inactive) | 1.01 (inactive) | 0.97 (inactive) | 1.01 (inactive) | 1 (inactive) | 1 (inactive) | 1.02 (inactive)
C[C@H](Cc1cc2c(c(C(N)=O)c1)N(CCCO)CC2)NCCOc1ccccc1OCC(F)(F)F [Silodosin] (20 µM) | 1 | 1 | 1.02 | 1.11 | 0.918 (inactive) | 1.08 (inactive) | 1.01 (inactive) | 0.941 (inactive) | 0.992 (inactive) | 1.02 (inactive) | 1.02 (inactive) | 0.999 (inactive)
CCOc1ccccc1OCCN[C@H](C)Cc1ccc(OC)c(S(N)(=O)=O)c1 [(R)-Tamsulosin hydrochloride] (20 µM) | 0.839 | 0.964 | 1.03 | 1.01 | 0.94 (inactive) | 0.98 (inactive) | 1.02 (inactive) | 1 (inactive) | 1.01 (inactive) | 1.01 (inactive) | 1 (inactive) | 0.976 (inactive)
CC(=O)N(O)CCCCCNC(=O)CCC(=O)N(O)CCCCCNC(=O)CCC(=O)N(O)CCCCCN [Deferoxamine mesylate] (20 µM) | 0.934 | 0.997 | 0.996 | 1.06 | 0.926 (inactive) | 1.04 (inactive) | 1.18 (inactive) | 0.952 (inactive) | 0.951 (inactive) | 0.996 (inactive) | 1.03 (inactive) | 1.29 (inactive)
CCOC(=O)/C=C(C)/C=C/C=C(C)/C=C/c1c(C)cc(OC)c(C)c1C [Etretinate] (20 µM) | 1.04 | 0.971 | 0.965 | 0.927 | 1.09 (inactive) | 1.02 (inactive) | 1.03 (inactive) | 0.998 (inactive) | 1.02 (inactive) | 1 (inactive) | 0.983 (inactive) | 1.04 (inactive)
CC(C)NCC(O)c1ccc2ccccc2c1 (stereo not drawn) [Pronethalol hydrochloride] (20 µM) | 1.12 | 1.01 | 0.993 | 0.98 | 0.97 (inactive) | 0.978 (inactive) | 1.04 (inactive) | 1.01 (inactive) | 0.986 (inactive) | 0.994 (inactive) | 0.982 (inactive) | 1.05 (inactive)
COC(c1ccccc1)(c1ccccc1)[C@H](Oc1nc(C)cc(C)n1)C(=O)O [Ambrisentan] (20 µM) | 0.967 | 1.2 | 0.991 | 1.04 | 1.07 (inactive) | 1.01 (inactive) | 1.02 (inactive) | 1.21 (inactive) | 0.992 (inactive) | 0.985 (inactive) | 0.997 (inactive) | 1.01 (inactive)
CC(C)NC[C@@H](O)COc1cccc2ccccc12 [(R) Propranolol hydrochloride] (20 µM) | 1.08 | 0.856 | 0.86 | 0.617 | 1.01 (inactive) | 1.04 (inactive) | 0.95 (inactive) | 0.979 (inactive) | 0.993 (inactive) | 1.01 (inactive) | 0.987 (inactive) | 0.945 (inactive)
Nc1cc(-c2ccncc2)c[nH]c1=O [Amrinone] (20 µM) | 1.17 | 0.984 | 1.02 | 1.19 | 0.956 (inactive) | 1.05 (inactive) | 1 (inactive) | 1.02 (inactive) | 0.998 (inactive) | 0.982 (inactive) | 1.02 (inactive) | 0.97 (inactive)
CC(=O)OC[C@H]1O[C@@H]([S-])[C@H](OC(C)=O)[C@@H](OC(C)=O)[C@@H]1OC(C)=O.CCP(CC)CC.[Au+] [Auranofin] (20 µM) | 0.978 | 1.02 | 0.951 | 0.00158 | 0.65 (active) | 0.49 (active) | 0.05 (active) | 0.925 (inactive) | 0.89 (inactive) | 0.996 (inactive) | 0.972 (inactive) | 0.0596 (active)

Source: the supplement of paper PMC12494721
